Of roughly 8,800 targets only a part is listed; those with a hit were picked by preference. About 0.5% of all pairs of compound and target were hits. A number with no mark means an inactive call.
Tests used:
Assay in all cases: log2 fold change, soluble protein after heating vs DMSO (PISA); higher = thermal stabilisation; K562 lysate, 10 uM; active = over 0.2 and 3.5 SD of the protein, either way, in both replicates (recomputed)
ibrutinib = compound: C=CC(=O)N1CCC[C@@H](n2nc(-c3ccc(Oc4ccccc4)cc3)c3c(N)ncnc32)C1 [ibrutinib]
Outline: (§1)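 Thermal stability, expressed as log-two fold change relative to solvent controls, is given from duplicates. Crude K562 extract in PBS pH 7.4 with 1 mM MgCl2, at 1 mg/mL protein, was treated with 10 μM compound for 30 min and heated in aliquots for 3 min across 48°C-58°C. After pooling, adjustment to 0.5% NP-40 at 4°C and centrifugation at 21,000xg for 90 min, supernatant protein was measured by TMTpro 16plex LC-MS/MS with channel sums equalised.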

[1] = compound: CC(=O)c1cnc2ccc(-c3cc(Cl)c(O)c(Cl)c3)nc2c1N[C@H]1CC[C@H](CN(C)C)CC1
Outline: as §1

ralimetinib = compound: CC(C)(C)Cn1c(N)nc2ccc(-c3[nH]c(C(C)(C)C)nc3-c3ccc(F)cc3)nc21 [ralimetinib]
Outline: as §1

[2] = compound: CC(C)(O)CC(=O)NCCn1ccc2ncnc(Nc3ccc(Oc4cccc(C(F)(F)F)c4)c(Cl)c3)c21
Outline: as §1

[3] = compound: CC(C)C1=C2N=C(C=C(N2N=C1)NCC3=CC=CC=C3)NCCCCCCN
Outline: as §1

[4] = compound: CC1=C(C(CC(=O)N1)C2=CC=C(C=C2)C(F)(F)F)C(=O)NC3=C(C=C4C(=C3)C=NN4)F
Outline: as §1

[5] = compound: CC1=C(C2=C(C=C1)C(=O)C3=CC=CC=C3N2CCCN)C
Outline: as §1

[6] = compound: CC1=C(C=C(C=C1)NC(=O)C2=CC(=CC=C2)C(C)(C)C#N)NC3=CC4=C(C=C3)N=CN(C4=O)C
Outline: as §1

[7] = compound: CC1=C(C=C(C=C1)NC(=O)C2=CC(=CC=C2)N(C)C)NC(=O)C3=CC=C(C=C3)O
Outline: as §1

[8] = compound: CC1=CC=C(C=C1)SC2=C3C=C(SC3=CN=C2)C(=O)N
Outline: as §1

MAPKAPK2 (UniProt P49137)
log2 fold change (ibrutinib): 0.05
log2 fold change [1]: 0.385 (active)
log2 fold change (ralimetinib): -0.011
log2 fold change [2]: 0.016
log2 fold change [3]: -0.046
log2 fold change [4]: 0.003
log2 fold change [5]: 0.002
log2 fold change [6]: -0.056
log2 fold change [7]: 0.026
log2 fold change [8]: 0

MCMBP (UniProt Q9BTE3)
log2 fold change (ibrutinib): 0.001
log2 fold change [1]: -0.007
log2 fold change (ralimetinib): 0.016
log2 fold change [2]: 0.038
log2 fold change [3]: -0.009
log2 fold change [4]: 0
log2 fold change [5]: 0.008
log2 fold change [6]: 0.008
log2 fold change [7]: 0.011
log2 fold change [8]: 0.014

MPZL1 (UniProt O95297)
log2 fold change (ibrutinib): 0.01
log2 fold change [1]: -0.008
log2 fold change (ralimetinib): -0.01
log2 fold change [2]: 0.022
log2 fold change [3]: -0.035
log2 fold change [4]: -0.006
log2 fold change [5]: 0.003
log2 fold change [6]: 0.02
log2 fold change [7]: -0.035
log2 fold change [8]: -0.036

KLHL12 isoform 2 (UniProt Q53G59)
log2 fold change (ibrutinib): 0.156
log2 fold change [1]: 0.067
log2 fold change (ralimetinib): 0.123
log2 fold change [2]: -0.032
log2 fold change [3]: 0.073
log2 fold change [4]: 0.026
log2 fold change [5]: -0.041
log2 fold change [6]: -0.066
log2 fold change [7]: 0
log2 fold change [8]: 0.007

LETM1 (UniProt O95202)
log2 fold change (ibrutinib): -0.006
log2 fold change [1]: -0.001
log2 fold change (ralimetinib): 0.007
log2 fold change [2]: 0.002
log2 fold change [3]: 0.045
log2 fold change [4]: -0.026
log2 fold change [5]: 0.026
log2 fold change [6]: 0.036
log2 fold change [7]: 0
log2 fold change [8]: 0.037

LYN (UniProt P07948)
log2 fold change (ibrutinib): 1.15 (active)
log2 fold change [1]: 0.141
log2 fold change (ralimetinib): -0.068
log2 fold change [2]: 0.068
log2 fold change [3]: 0
log2 fold change [4]: 0.003
log2 fold change [5]: -0.043
log2 fold change [6]: 0.479
log2 fold change [7]: 0.007
log2 fold change [8]: -0.126

MAT2B (UniProt Q9NZL9)
log2 fold change (ibrutinib): 0
log2 fold change [1]: -0.008
log2 fold change (ralimetinib): -0.005
log2 fold change [2]: -0.006
log2 fold change [3]: -0.002
log2 fold change [4]: -0.023
log2 fold change [5]: 0.016
log2 fold change [6]: 0.015
log2 fold change [7]: -0.013
log2 fold change [8]: -0.005

LPIN1 isoform 7 (UniProt Q14693)
log2 fold change (ibrutinib): 0.02
log2 fold change [1]: 0.07
log2 fold change (ralimetinib): 0.035
log2 fold change [2]: -0.025
log2 fold change [3]: -0.033
log2 fold change [4]: 0.066
log2 fold change [5]: 0.022
log2 fold change [6]: -0.016
log2 fold change [7]: 0.007
log2 fold change [8]: -0.009

MMS19 isoform 8 (UniProt Q96T76)
log2 fold change (ibrutinib): -0.023
log2 fold change [1]: -0.011
log2 fold change (ralimetinib): 0.022
log2 fold change [2]: -0.02
log2 fold change [3]: -0.041
log2 fold change [4]: 0.006
log2 fold change [5]: -0.018
log2 fold change [6]: 0.013
log2 fold change [7]: 0.055
log2 fold change [8]: 0.004

MAPK14 isoform 2 (UniProt Q16539)
log2 fold change (ibrutinib): 0.03
log2 fold change [1]: 0.249
log2 fold change (ralimetinib): 0.97 (active)
log2 fold change [2]: -0.047
log2 fold change [3]: -0.003
log2 fold change [4]: 0.02
log2 fold change [5]: -0.027
log2 fold change [6]: 0.973 (active)
log2 fold change [7]: 0.419
log2 fold change [8]: 0.011

MAST4 (UniProt O15021)
log2 fold change (ibrutinib): 0.019
log2 fold change [1]: 0.423 (active)
log2 fold change (ralimetinib): 0.04
log2 fold change [2]: 0.061
log2 fold change [3]: -0.032
log2 fold change [4]: -0.075
log2 fold change [5]: 0.032
log2 fold change [6]: -0.173
log2 fold change [7]: -0.023
log2 fold change [8]: 0.049

MACROD1 (UniProt Q9BQ69)
Sequence of UniProt Q9BQ69 (Q9BQ69 whole entry, looked up): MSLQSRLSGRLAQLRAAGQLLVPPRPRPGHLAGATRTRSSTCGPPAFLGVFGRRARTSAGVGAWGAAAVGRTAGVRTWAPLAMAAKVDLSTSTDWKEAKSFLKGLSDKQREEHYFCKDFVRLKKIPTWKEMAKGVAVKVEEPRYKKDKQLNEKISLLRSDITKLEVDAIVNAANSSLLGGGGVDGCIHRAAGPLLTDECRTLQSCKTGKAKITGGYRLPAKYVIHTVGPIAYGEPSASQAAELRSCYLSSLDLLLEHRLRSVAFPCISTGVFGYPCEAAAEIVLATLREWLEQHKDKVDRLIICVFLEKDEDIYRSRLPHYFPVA
log2 fold change (ibrutinib): 0
log2 fold change [1]: 0.015
log2 fold change (ralimetinib): 0.098
log2 fold change [2]: -0.024
log2 fold change [3]: -0.008
log2 fold change [4]: 0.022
log2 fold change [5]: 0.017
log2 fold change [6]: -0.101
log2 fold change [7]: 0.064
log2 fold change [8]: 0.065

KIF11 (UniProt P52732)
log2 fold change (ibrutinib): 0.005
log2 fold change [1]: -0.003
log2 fold change (ralimetinib): 0.029
log2 fold change [2]: 0.01
log2 fold change [3]: 0.007
log2 fold change [4]: 0.005
log2 fold change [5]: 0.01
log2 fold change [6]: -0.019
log2 fold change [7]: 0.014
log2 fold change [8]: 0.015

KRR1 (UniProt Q13601)
Sequence of UniProt Q13601 (Q13601 whole entry, looked up): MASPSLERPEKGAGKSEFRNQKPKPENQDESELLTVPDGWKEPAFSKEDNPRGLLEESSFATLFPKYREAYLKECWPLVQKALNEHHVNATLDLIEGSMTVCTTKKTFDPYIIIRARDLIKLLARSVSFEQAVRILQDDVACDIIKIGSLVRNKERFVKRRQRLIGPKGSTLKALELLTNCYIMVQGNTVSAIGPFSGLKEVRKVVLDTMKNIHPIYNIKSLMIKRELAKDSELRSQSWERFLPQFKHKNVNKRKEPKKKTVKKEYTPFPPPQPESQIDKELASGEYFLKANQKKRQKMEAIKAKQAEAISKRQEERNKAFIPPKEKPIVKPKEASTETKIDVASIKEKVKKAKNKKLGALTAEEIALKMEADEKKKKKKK
log2 fold change (ibrutinib): 0.037
log2 fold change [1]: 0.009
log2 fold change (ralimetinib): 0.035
log2 fold change [2]: 0.042
log2 fold change [3]: -0.04
log2 fold change [4]: 0.041
log2 fold change [5]: -0.032
log2 fold change [6]: 0.144
log2 fold change [7]: 0.093
log2 fold change [8]: -0.027

MGAT5 (UniProt Q09328)
Sequence of UniProt Q09328 (Q09328 whole entry, looked up): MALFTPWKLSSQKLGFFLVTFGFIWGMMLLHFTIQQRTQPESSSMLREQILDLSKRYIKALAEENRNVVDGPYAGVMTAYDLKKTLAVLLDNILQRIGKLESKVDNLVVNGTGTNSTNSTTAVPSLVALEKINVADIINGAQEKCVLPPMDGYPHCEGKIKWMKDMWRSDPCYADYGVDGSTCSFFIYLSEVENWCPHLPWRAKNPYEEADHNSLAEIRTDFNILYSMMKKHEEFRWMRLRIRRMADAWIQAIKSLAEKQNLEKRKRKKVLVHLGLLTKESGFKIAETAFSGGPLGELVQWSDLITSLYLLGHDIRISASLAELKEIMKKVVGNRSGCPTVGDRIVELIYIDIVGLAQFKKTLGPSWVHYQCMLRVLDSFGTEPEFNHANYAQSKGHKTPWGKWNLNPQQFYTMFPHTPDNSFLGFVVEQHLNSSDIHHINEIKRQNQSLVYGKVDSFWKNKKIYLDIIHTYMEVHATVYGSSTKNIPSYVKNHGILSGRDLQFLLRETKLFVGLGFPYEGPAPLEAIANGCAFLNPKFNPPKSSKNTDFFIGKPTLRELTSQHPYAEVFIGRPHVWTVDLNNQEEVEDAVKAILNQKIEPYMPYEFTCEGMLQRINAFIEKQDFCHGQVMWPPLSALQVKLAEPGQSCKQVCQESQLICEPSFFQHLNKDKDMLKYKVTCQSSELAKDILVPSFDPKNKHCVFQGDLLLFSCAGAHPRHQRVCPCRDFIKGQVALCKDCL
log2 fold change (ibrutinib): 0.038
log2 fold change [1]: 0.014
log2 fold change (ralimetinib): 0.001
log2 fold change [2]: 0.039
log2 fold change [3]: -0.045
log2 fold change [4]: -0.084
log2 fold change [5]: 0.005
log2 fold change [6]: -0.002
log2 fold change [7]: -0.004
log2 fold change [8]: 0.014

MLH1 (UniProt P40692)
Sequence of UniProt P40692 (P40692 whole entry, looked up): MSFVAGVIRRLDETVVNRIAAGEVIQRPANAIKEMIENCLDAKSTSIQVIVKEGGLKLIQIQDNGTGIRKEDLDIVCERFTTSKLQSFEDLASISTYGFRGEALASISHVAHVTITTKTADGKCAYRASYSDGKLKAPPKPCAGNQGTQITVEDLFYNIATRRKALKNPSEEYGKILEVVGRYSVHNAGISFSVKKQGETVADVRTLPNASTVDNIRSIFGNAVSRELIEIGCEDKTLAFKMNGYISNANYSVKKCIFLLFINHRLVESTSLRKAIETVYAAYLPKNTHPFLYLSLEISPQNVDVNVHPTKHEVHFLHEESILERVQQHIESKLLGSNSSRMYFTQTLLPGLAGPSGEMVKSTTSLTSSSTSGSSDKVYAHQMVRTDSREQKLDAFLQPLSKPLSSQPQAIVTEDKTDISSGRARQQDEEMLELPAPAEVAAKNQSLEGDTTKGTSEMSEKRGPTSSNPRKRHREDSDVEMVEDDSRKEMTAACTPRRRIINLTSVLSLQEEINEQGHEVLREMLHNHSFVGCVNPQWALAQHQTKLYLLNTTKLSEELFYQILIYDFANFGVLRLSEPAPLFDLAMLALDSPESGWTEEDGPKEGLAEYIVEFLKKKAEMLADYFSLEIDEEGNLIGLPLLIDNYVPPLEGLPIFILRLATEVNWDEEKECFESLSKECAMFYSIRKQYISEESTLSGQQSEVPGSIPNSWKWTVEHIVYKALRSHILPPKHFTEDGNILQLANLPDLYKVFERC
log2 fold change (ibrutinib): 0.01
log2 fold change [1]: -0.009
log2 fold change (ralimetinib): 0.02
log2 fold change [2]: -0.035
log2 fold change [3]: -0.018
log2 fold change [4]: 0.017
log2 fold change [5]: -0.055
log2 fold change [6]: 0.014
log2 fold change [7]: -0.006
log2 fold change [8]: 0.03

LBR (UniProt Q14739)
log2 fold change (ibrutinib): 0.034
log2 fold change [1]: -0.01
log2 fold change (ralimetinib): 0.019
log2 fold change [2]: -0.121
log2 fold change [3]: -0.029
log2 fold change [4]: 0.018
log2 fold change [5]: 0.065
log2 fold change [6]: -0.089
log2 fold change [7]: -0.026
log2 fold change [8]: -0.036

MRPL10 isoform 2 (UniProt Q7Z7H8)
log2 fold change (ibrutinib): -0.062
log2 fold change [1]: -0.013
log2 fold change (ralimetinib): 0.047
log2 fold change [2]: -0.019
log2 fold change [3]: -0.04
log2 fold change [4]: -0.029
log2 fold change [5]: -0.005
log2 fold change [6]: 0.025
log2 fold change [7]: 0.053
log2 fold change [8]: 0.042

MITD1 (UniProt Q8WV92)
log2 fold change (ibrutinib): 0.007
log2 fold change [1]: -0.067
log2 fold change (ralimetinib): -0.039
log2 fold change [2]: 0.01
log2 fold change [3]: 0.024
log2 fold change [4]: -0.02
log2 fold change [5]: -0.071
log2 fold change [6]: -0.059
log2 fold change [7]: 0.058
log2 fold change [8]: -0.027

LARS (UniProt Q9P2J5)
log2 fold change (ibrutinib): -0.021
log2 fold change [1]: -0.003
log2 fold change (ralimetinib): 0.023
log2 fold change [2]: 0.048
log2 fold change [3]: 0.021
log2 fold change [4]: -0.001
log2 fold change [5]: -0.017
log2 fold change [6]: -0.041
log2 fold change [7]: 0.029
log2 fold change [8]: 0.022

MAPK14 (UniProt Q16539)
log2 fold change (ibrutinib): 0.042
log2 fold change [1]: 0.238
log2 fold change (ralimetinib): 1.16 (active)
log2 fold change [2]: -0.008
log2 fold change [3]: -0.06
log2 fold change [4]: -0.14
log2 fold change [5]: -0.026
log2 fold change [6]: 0.88 (active)
log2 fold change [7]: 0.455
log2 fold change [8]: -0.007

MCU (UniProt Q8NE86)
log2 fold change (ibrutinib): -0.05
log2 fold change [1]: 0.04
log2 fold change (ralimetinib): 0.086
log2 fold change [2]: -0.021
log2 fold change [3]: -0.055
log2 fold change [4]: 0.014
log2 fold change [5]: 0.02
log2 fold change [6]: 0.034
log2 fold change [7]: 0.014
log2 fold change [8]: -0.023

KIF4B (UniProt Q2VIQ3)
log2 fold change (ibrutinib): 0.027
log2 fold change [1]: 0.005
log2 fold change (ralimetinib): 0.004
log2 fold change [2]: -0.03
log2 fold change [3]: 0.013
log2 fold change [4]: 0.04
log2 fold change [5]: -0.018
log2 fold change [6]: 0.01
log2 fold change [7]: 0.002
log2 fold change [8]: -0.036

MCCC1 (UniProt Q96RQ3)
log2 fold change (ibrutinib): 0.034
log2 fold change [1]: -0.033
log2 fold change (ralimetinib): 0.022
log2 fold change [2]: -0.042
log2 fold change [3]: -0.014
log2 fold change [4]: -0.028
log2 fold change [5]: 0.026
log2 fold change [6]: -0.006
log2 fold change [7]: -0.004
log2 fold change [8]: 0.013

LARS2 (UniProt Q15031)
Sequence of UniProt Q15031 (Q15031 whole entry, looked up): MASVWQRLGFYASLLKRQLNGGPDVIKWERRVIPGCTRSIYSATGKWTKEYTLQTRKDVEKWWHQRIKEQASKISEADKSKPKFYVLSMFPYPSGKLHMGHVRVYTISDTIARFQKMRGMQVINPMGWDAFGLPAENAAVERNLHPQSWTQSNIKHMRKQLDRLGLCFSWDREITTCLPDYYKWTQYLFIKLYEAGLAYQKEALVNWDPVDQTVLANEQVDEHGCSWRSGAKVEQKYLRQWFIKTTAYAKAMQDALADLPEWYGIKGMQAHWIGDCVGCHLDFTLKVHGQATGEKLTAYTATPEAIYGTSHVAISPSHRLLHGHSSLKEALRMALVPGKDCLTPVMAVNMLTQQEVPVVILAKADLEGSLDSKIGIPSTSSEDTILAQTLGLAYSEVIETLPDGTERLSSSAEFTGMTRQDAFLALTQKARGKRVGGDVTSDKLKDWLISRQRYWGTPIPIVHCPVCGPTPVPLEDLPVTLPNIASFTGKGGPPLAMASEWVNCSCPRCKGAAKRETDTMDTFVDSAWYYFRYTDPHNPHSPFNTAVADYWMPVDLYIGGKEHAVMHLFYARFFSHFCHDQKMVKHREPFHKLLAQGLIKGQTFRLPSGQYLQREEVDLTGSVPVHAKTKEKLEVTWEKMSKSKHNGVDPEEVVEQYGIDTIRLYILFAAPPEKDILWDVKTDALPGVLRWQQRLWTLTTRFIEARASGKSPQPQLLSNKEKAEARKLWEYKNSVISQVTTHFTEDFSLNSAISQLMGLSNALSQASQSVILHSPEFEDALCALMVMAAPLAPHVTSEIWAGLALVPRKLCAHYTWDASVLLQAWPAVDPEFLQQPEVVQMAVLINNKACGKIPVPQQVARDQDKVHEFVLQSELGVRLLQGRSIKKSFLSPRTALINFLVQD
log2 fold change (ibrutinib): 0.009
log2 fold change [1]: 0.034
log2 fold change (ralimetinib): 0.026
log2 fold change [2]: 0.156
log2 fold change [3]: -0.027
log2 fold change [4]: 0.02
log2 fold change [5]: 0.063
log2 fold change [6]: -0.036
log2 fold change [7]: 0.046
log2 fold change [8]: 0.028

LLGL1 (UniProt Q15334)
Sequence of UniProt Q15334 (Q15334 whole entry, looked up): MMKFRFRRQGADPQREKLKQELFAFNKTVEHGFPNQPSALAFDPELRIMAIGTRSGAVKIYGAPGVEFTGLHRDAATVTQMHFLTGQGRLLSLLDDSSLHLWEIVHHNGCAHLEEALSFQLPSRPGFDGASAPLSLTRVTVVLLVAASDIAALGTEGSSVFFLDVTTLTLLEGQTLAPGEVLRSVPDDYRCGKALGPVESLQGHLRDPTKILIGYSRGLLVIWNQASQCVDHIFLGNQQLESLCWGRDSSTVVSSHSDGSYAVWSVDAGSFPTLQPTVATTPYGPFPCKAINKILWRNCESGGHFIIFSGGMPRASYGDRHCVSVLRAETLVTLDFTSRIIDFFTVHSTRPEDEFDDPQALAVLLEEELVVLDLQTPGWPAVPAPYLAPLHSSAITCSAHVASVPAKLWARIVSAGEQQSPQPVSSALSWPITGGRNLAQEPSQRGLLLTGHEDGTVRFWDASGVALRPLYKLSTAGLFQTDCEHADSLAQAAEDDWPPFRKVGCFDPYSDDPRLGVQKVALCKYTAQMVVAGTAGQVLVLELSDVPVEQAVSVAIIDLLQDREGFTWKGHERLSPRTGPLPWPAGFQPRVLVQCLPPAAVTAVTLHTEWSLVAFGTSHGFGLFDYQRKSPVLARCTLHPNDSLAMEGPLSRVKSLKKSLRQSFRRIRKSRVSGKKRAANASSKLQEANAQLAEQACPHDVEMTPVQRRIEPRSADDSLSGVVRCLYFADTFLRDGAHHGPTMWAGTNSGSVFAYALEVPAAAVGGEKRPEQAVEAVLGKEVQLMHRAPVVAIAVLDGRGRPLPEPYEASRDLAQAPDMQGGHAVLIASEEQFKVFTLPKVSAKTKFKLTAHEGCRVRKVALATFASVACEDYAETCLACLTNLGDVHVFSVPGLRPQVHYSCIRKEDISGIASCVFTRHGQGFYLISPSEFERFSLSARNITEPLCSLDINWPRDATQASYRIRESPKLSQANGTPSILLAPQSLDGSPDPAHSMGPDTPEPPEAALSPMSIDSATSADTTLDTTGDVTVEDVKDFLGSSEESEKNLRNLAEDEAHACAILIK
log2 fold change (ibrutinib): 0.007
log2 fold change [1]: 0.091
log2 fold change (ralimetinib): 0.071
log2 fold change [2]: 0.015
log2 fold change [3]: -0.141
log2 fold change [4]: 0.033
log2 fold change [5]: -0.058
log2 fold change [6]: 0.019
log2 fold change [7]: 0.174
log2 fold change [8]: -0.011

LIG4 (UniProt P49917)
log2 fold change (ibrutinib): 0.056
log2 fold change [1]: 0.174
log2 fold change (ralimetinib): -0.001
log2 fold change [2]: -0.023
log2 fold change [3]: 0.013
log2 fold change [4]: -0.016
log2 fold change [5]: -0.021
log2 fold change [6]: 0.004
log2 fold change [7]: 0.015
log2 fold change [8]: 0.109

MAPKAPK3 (UniProt Q16644)
log2 fold change (ibrutinib): 0.011
log2 fold change [1]: 0.026
log2 fold change (ralimetinib): 0.006
log2 fold change [2]: -0.003
log2 fold change [3]: -0.011
log2 fold change [4]: 0.065
log2 fold change [5]: -0.027
log2 fold change [6]: 0.082
log2 fold change [7]: 0.029
log2 fold change [8]: 0.033

MRPL35 (UniProt Q9NZE8)
log2 fold change (ibrutinib): -0.019
log2 fold change [1]: -0.014
log2 fold change (ralimetinib): 0.041
log2 fold change [2]: 0.047
log2 fold change [3]: 0.013
log2 fold change [4]: -0.012
log2 fold change [5]: -0.108
log2 fold change [6]: -0.032
log2 fold change [7]: 0.032
log2 fold change [8]: 0.01

LIMK2 isoform 3 (UniProt P53671)
Sequence of UniProt P53671 (P53671 whole entry, looked up): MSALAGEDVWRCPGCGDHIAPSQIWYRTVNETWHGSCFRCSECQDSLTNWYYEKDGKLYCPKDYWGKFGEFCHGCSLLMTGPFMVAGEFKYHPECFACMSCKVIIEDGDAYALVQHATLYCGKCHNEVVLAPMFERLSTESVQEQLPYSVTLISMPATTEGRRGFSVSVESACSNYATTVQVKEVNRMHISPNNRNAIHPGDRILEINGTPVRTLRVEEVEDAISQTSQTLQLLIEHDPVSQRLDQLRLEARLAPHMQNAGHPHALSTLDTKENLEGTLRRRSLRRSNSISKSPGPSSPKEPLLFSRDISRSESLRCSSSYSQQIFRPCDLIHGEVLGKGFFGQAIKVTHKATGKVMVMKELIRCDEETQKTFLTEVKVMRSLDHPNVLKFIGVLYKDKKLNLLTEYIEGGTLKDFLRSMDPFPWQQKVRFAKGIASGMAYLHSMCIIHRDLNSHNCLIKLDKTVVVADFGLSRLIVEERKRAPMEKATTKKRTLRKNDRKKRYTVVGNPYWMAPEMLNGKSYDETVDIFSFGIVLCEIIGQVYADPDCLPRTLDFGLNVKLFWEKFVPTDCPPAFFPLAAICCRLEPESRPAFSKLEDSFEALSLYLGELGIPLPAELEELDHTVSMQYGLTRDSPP
log2 fold change (ibrutinib): 0.129
log2 fold change [1]: 0.003
log2 fold change (ralimetinib): 0
log2 fold change [2]: 0.018
log2 fold change [3]: 0.008
log2 fold change [4]: -0.03
log2 fold change [5]: -0.005
log2 fold change [6]: 0.175
log2 fold change [7]: 0.013
log2 fold change [8]: -0.073

Reference: the supplement of paper PMC10849652
